DAX1 inh-1 – inhibitors of human orphan nuclear receptor DAX1 (NR0B1); inhibition, % at 6.75 µM; 340,000 tested, 0.99% active; HEK293 Gal4-DAX1 luciferase reporter, luminescence; P51843;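 active = inhibition above the mean over all tested compounds plus 3 SD, cut at about 4.2% in these data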;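 note: 0% = DAX1-transfected cells with DMSO and 100% = empty-vector control cells with DMSO; inhibition shows as a rise in luminescence from relieved DAX1 repression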
hgDAF-12 ag – activates the H. glycines DAF-12 receptor ligand-binding domain; HEK293 GAL4-hgDAF12 UAS-luciferase reporter, agonist luminescence; normalized to butyrate control; activation, % at 6.8 µM; 370,000 tested, 1.8% active; AID 687014;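 active = activation above a cutoff set at the mean of all screened compounds plus 3 SD, cut at about 10% in these data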;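 note: 0% = DMSO wells and 100% = sodium butyrate wells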
DAX1 inh-2 – inhibitors of DAX1 repression of SF-1 activated StAR promoter | inhibition, % at 6.8 µM | AID 652010 | HEK293T StAR-luciferase reporter, SF-1/DAX-1 repression relief | 370,000 tested, 1.1% active;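 active = inhibition above the mean over all tested compounds plus 3 SD, cut at about 3.6% in these data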;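 note: 0% = DAX-1 cells with DMSO and 100% = cells lacking DAX-1 with DMSO; higher inhibition means more luminescence from relief of DAX-1 repression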
GAA850 FXN act – increases GAA850 frataxin promoter reporter activity; HEK293 lucGAA850 FXN promoter luciferase reporter, 24 h; percent of 10 µM SAHA response; activation, % at 6 µM; AID 540364; 360,000 tested, 0.56% active;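 active = activation above the average of all compounds screened plus 3 SD, cutoff fixed separately per campaign, cut at about 7.5% in these data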;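 note: 0% = DMSO wells and 100% = 10 µM SAHA wells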
ssDAF-12 act – S. stercoralis DAF-12 activation, primary screen; 370,000 tested, 1% active; HEK293 ssDAF-12/GRIP1 lit1-tk-luc reporter, luminescence; % of 3 µM dafachronic acid response; activation, % at 6.8 µM;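 active = activation above the mean over all tested compounds plus 3 SD, cut at about 0.9% in these data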;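 note: 0% = DMSO-only wells and 100% = 3 µM delta7-dafachronic acid wells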
hcDAF12 agonist – activates DAF-12 receptor from parasite H. contortus | HEK293 hcDAF-12 lit1-tk-luc reporter, luminescence; 0% DMSO, 100% Δ7-dafachronic acid | activation, % at 6.8 µM | 370,000 tested, 1.4% active | AID 652067;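 active = activation above the mean of all tested compounds plus 3 SD, cut at about 5.5% in these data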;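 note: 100% = response to 3 µM Δ7-dafachronic acid high control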
DAX1 conf – NR0B1 (human) inhibition, confirmation; 2,400 tested, 87% active; AID 652134; inhibition, % at 6.8 µM; HEK293T StAR-promoter luciferase reporter, SF-1/DAX-1 repression; shares compounds with DAX1 inh-2;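 active = inhibition above the average of every tested compound plus 3 SD, cut at about 3.8% in these data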;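 note: 0% = DAX-1 cells with DMSO and 100% = no DAX-1 control cells with DMSO; active compounds raise luminescence by relieving repression of the StAR reporter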
Target sequence (P51843 whole entry, looked up): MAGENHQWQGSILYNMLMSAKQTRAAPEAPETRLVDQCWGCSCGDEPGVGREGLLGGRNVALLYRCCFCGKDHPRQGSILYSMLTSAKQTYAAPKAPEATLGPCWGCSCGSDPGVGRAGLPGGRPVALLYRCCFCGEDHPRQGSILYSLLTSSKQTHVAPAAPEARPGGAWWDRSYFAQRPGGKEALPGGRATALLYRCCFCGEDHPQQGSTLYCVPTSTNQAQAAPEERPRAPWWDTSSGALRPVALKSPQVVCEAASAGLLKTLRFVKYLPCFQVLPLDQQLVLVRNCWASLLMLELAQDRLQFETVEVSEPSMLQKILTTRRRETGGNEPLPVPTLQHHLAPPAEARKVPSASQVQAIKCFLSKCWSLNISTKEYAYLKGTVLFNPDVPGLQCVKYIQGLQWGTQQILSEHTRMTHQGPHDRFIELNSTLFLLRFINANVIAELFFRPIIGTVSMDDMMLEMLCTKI
SF1 AF2mut Luc – counter-screen for DAX1 inhibitors: nonselective inhibitors with SF-1 AF2 mutant | shares compounds with DAX1 inh-2 | HEK293 StAR-luciferase, luminescence | inhibition, % at 6.8 µM | 2,400 tested, 78% active;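 active = inhibition above the mean of all tested compounds plus 3 SD, cut at about 3% in these data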;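 note: 0% = DAX-1 transfected cells with DMSO and 100% = cells without DAX-1 with DMSO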
Active calls of the source: *; x = no result given. A selection: hits, their analogues and other compounds. The true share with any hit is near 4.5%.

SMILES	DAX1 inh-1	hgDAF-12 ag	DAX1 inh-2	GAA850 FXN act	ssDAF-12 act	hcDAF12 agonist	DAX1 conf	SF1 AF2mut Luc
OC[C@H]1O[C@@H](c2nc(-c3ccc(Br)cc3)no2)C[C@@H]1O	x	12*	4.8*	3	0	5.8*	6.0*	4.9*
Cc1cccc(NS(=O)(=O)c2cccc(C(=O)NCC3(N4CCCCC4)CCCCC3)c2)c1	1	1	5.0*	-1	-1	2	3	1
CC(C)N(C(=O)[C@H]1C[C@H](CC(=O)NCCN2CCOCC2)C(=O)N2CCc3c([nH]c4ccc(Cl)cc34)[C@]12C)C(C)C	-1	-2	5.5*	-1	-2	-1	0	0
O=C(NNC(=O)[C@@H]1CCCC[C@@H]1C(=O)O)c1cccs1	0	3	0	1	-1	1	x	x
CCCN1CCN(C(=O)c2cc3c(s2)-c2ccccc2OC3)CC1	1	5	5.4*	5	0	4	9.9*	5.2*
COc1ccc(-c2csc(NC3OC(=O)c4c3ccc(OC)c4OC)n2)cc1OC (stereo unspecified)	2	0	0	1	-1	0	x	x
O=C(c1cccs1)n1nc(-c2ccccc2)nc1NCc1ccco1	0	-3	0	2	-1	-2	x	x
O=C(O)c1ccc(S(=O)(=O)c2ccc3c(c2)C(=O)N(c2ccc(Br)cc2)C3=O)cc1	-1	3	0	0	0	5	x	x
COC(=O)CSc1nc2cc(C)ccc2cc1C#N	4.4*	12*	5.0*	5	1.2*	5	18*	9.3*
CN1OC[C@@H]2CN[C@H](c3ccc(-c4ccc(C#N)cc4)cc3)C[C@@H]21	3	12*	5.4*	2	1	3	14*	8.1*
O=C(NC1CCCCC1)C(c1ccc(-c2ccccc2)cc1)n1c(=O)c(-c2ccco2)nc2ccccc21 (stereo unspecified)	x	4	4.8*	x	0	1	-1	-1
CC(=O)c1cnc2c(-c3ccc(Cl)cc3)cnn2c1C	0	5	1	0	-1	-1	x	x
O=C(NCc1ccc(C(=O)N2CCOCC2)cc1)c1cccc(Br)c1	x	-1	0	x	-1	-1	x	x
C/C(=C\c1cc2ccccc2o1)C1Nc2cccc3cccc(c23)N1	1	1	0	-1	-1	0	x	x
O=C(CNC(=O)c1ccc2c(c1)OCO2)Nc1ncccc1O	1	7	5.3*	4	0	2	6.1*	3.7*
O=C(O)c1ccc(COc2ccc(CO)cc2Cl)cc1	1	5	2	0	-1	2	x	x
COc1cccc(NC(=O)[C@H](NC(=O)[C@@H]2Cc3ccccc3CN2)c2ccccc2)c1	0	6	4.9*	1	0	3	4.1*	3
O=C(NCCC1=CCCCC1)c1ccc([N+](=O)[O-])cc1	3	13*	4.6*	3	-1	5	13*	7.2*
Cc1nc2cc(NC(=O)N3c4ccccc4CC3C)ccc2o1 (stereo unspecified)	2	6	5.2*	0	1.2*	6.0*	6.8*	4.1*
CCOc1ccc(C(=O)Nc2nnc(SCC(=O)NCC3CCCO3)s2)cc1 (stereo unspecified)	-3	7	5.4*	-1	0	6.1*	4.2*	2
CCOc1ccc(NC(=O)c2ccco2)cc1S(=O)(=O)N1CCCC1	0	-1	5.1*	2	0	0	3	1
CCCCc1nnc(NC(=O)c2oc3ccc(OC)cc3c2C)s1	0	0	1	-1	-1	-1	x	x
CCN(CC)c1ccc(C(=O)NNC(=O)c2cccn2C)cc1	4.7*	11*	5.1*	2	1	2	6.1*	5.5*
CCC(=O)Nc1sc(C(=O)Nc2ccccc2F)c(C)c1C(=O)OC	0	13*	5.9*	7	0	4	13*	6.3*
O=C(/C=C/c1ccco1)Nc1ccc2c(c1)OCO2	2	12*	6.1*	5	0	2	11*	6.0*
SMILES	DAX1 inh-1	hgDAF-12 ag	DAX1 inh-2	GAA850 FXN act	ssDAF-12 act	hcDAF12 agonist	DAX1 conf	SF1 AF2mut Luc
O=C(CSc1nnc(-c2ccc(Br)cc2)o1)Nc1cccc(C(=O)O)c1	-2	10	5.0*	3	0	2	6.1*	5.4*
CC(=O)c1sc(NC(=O)c2ccc3c(c2)OCO3)nc1C	2	12*	9.4*	4	0	4	9.5*	6.5*
CCc1sc(C(=O)Nc2ccc3nc(C)sc3c2)cc1C	0	6	4	4	-1	3	x	x
O=C(CCc1nc2ccccc2s1)Nc1ccccc1	-1	-1	-1	2	-1	-1	x	x
COc1ccccc1C(=O)N1CCCC1(C#N)c1ccccc1 (stereo unspecified)	1	0	0	-1	-1	0	x	x
COc1ccc(CCN2CC(C(=O)Nc3cc(F)ccc3F)CC2=O)cc1OC (stereo unspecified)	2	1	-1	0	-1	0	x	x
C/C(=N/Nc1ncc(Br)cn1)c1ccc([N+](=O)[O-])cc1	3	2	0	1	-1	1	x	x
O=C(NO)c1ccccc1O	-1	-2	0	1	-1	1	x	x
N#Cc1ccc2sn(-c3ccccc3)c(=O)c2c1	3	11*	7.9*	1	0	3	5.1*	3.5*
CN(Cc1ccccc1)C(=O)OCc1cn(Cc2ccc(F)cc2F)nn1	x	-2	-1	x	-1	0	x	x
CCCCNS(=O)(=O)CC1NCc2cc(F)ccc21 (stereo unspecified)	x	-2	1	x	-2	-1	x	x
COc1ccc(C(=O)NCCC2=CCCCC2)cc1	-3	10	5.5*	-4	1.2*	5.6*	10*	2
CCOCC(=O)NC1CCc2cc(OC(=O)COCC)c(OC)c(OC)c2-c2ccc(SC)c(=O)cc21 (stereo unspecified)	1	-4	4.5*	-1	-1	1	17*	-6
Cc1[nH]c2ccccc2c1Cc1n[nH]c(=S)n1C	1	1	-1	1	-1	1	x	x
Cc1ccsc1C(=O)NNC(=O)C1CCCCC1C(=O)O (stereo unspecified)	2	16*	6.2*	4	1	5	4.0*	1

Source: PubChem BioAssay (The Scripps Research Institute Molecular Screening Center)
